# Measured values taken from PubChem BioAssay (NCATS).
# Records with an inconclusive call do not appear. Where a call stands in place of a potency, no number is given. Activity calls are given as the source filed them. Unless noted, calls follow the shape of the dose curve; as a rule, active = well fitted curve in the direction sought with a large enough effect; inconclusive = small, poorly fitted or top-dose-only effect, or another doubt; inactive = no such curve, though single readings can be large; an effect the other way counts as inactive or inconclusive.
# How the values were obtained:
# [1] = Validation of Assay for Modulators of Lamin A Splicing (AID 1459; active = well fitted curve in the direction sought with a large enough effect in the signal ratio; the % refers to the signal ratio;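 also: cells exposed to compound for two days before reading; ratio rise marks activators and ratio drop marks inhibitors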)
# In short: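 Readout: ratio of GFP (500-530 nm) to RFP (575-640 nm) total object intensity by 488 nm laser-scanning cytometry after 48 hrs. Cells were HeLa S3 clones carrying lamin A-EGFP minigene plus DsRed2 viability reporter; vehicle 0.5% DMSO final.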
# [2] = Cell Viability - LYMP2-023 (AID 975);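 also: cellular ATP measured by luciferase luminescence as viability proxy; series mostly up to about 92 µM; nearly all actives have a fitted effect of over 55% in size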
# In short: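 Steps: seed 2500 human lymphoblastoid cells per well, incubate 5 hr at 37 C, add compound for 24 hr at 37 C, add CellTiter-Glo, hold 30 min at room temperature, read luminescence. AC50 derived by Hill modelling.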
# [3] = Cell Viability - LYMP2-025 (AID 976); also: series mostly up to about 92 µM
# In short: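 Acute cytotoxicity is scored as a concentration-dependent fall in intracellular ATP, measured by luciferase luminescence, in human lymphoblastoid LYMP2-025 cells exposed to compound for 24 hours at 37 C. AC50 values come from standard Hill fits.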
# [4] = Cell Viability - LYMP2-002 (AID 977);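 also: series mostly up to about 92 µM; compound exposure lasted 24 h at 37 °C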
# In short: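 Human lymphoblastoid cells, 2500/well, complete medium; 5 h 37 C settle; compound 24 h 37 C; CellTiter-Glo, 30 min RT; luminescence. Decrease in ATP = cytotoxicity; AC50 via Hill equation.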
# [5] = Cell Viability - LYMP2-006 (AID 978); also: series mostly up to about 92 µM; nearly all actives have a fitted effect of over 60% in size
# In short: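 qHTS, 1536-well; 2500 cells/well, 5 hr 37 C; cpd 24 hr 37 C; CellTiter-Glo 30 min RT; luminescence. Tetraoctylammonium bromide pos. ctrl. AC50 via Hill eqn.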
# [6] = Cell Viability - LYMP2-007 (AID 979);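 also: cells exposed to compound for 24 h before reading; nearly all actives have a fitted effect of over 60% in size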
# In short: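 Cells are seeded at 2500 per well and rested 5 hr. Compounds are then added over a concentration series for 24 hr at 37 C. CellTiter-Glo is added for 30 min at room temperature before luminescence reading.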
# [7] = Cell Viability - LYMP2-008 (AID 980); also: nearly all actives have a fitted effect of over 60% in size
# In short: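 Cells seeded at 2500/well and rested 5 hr at 37 C; compounds added over a concentration range and incubated 24 hr at 37 C; CellTiter-Glo added, 30 min at room temperature; luminescence read and AC50 fitted with Hill model.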
# [8] = Cell Viability - LYMP2-014 (AID 983); also: series mostly up to about 92 µM; nearly all actives have a fitted effect of over 50% in size
# In short: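 Cells are plated at 2500/well and left 5 hr at 37 C. Compounds are added across a concentration range and incubated 24 hr at 37 C in complete medium. CellTiter-Glo is added, and luminescence is read after 30 min at room temperature.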
# [9] = Cell Viability - LYMP2-016 (AID 984); also: nearly all actives have a fitted effect of over 55% in size
# In short: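 qHTS, 1536-well: 2500 LYMP2-016 cells/well, 5 hr 37 C, compound added, 24 hr 37 C, CellTiter-Glo 30 min RT, luminescence. Tetraoctylammonium bromide positive control. AC50 via Hill fit.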
# [10] = Cell Viability - LYMP2-018 (AID 985);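 also: compound exposure lasted 24 hr at 37 °C; nearly all actives have a fitted effect of over 50% in size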; also: potency is read from the fitted curve at half-maximal effect
# In short: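 Seed 2500 lymphoblastoid cells per well, incubate 5 hr at 37 C, add compound and incubate 24 hr at 37 C, add CellTiter-Glo, wait 30 min at room temperature, then read luminescence.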
# [11] = Cell Viability - LYMP2-020 (AID 986); also: series mostly up to about 92 µM; nearly all actives have a fitted effect of over 55% in size
# In short: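 Seed 2500 cells per well and incubate 5 hr at 37 C. Add compounds at a concentration series and incubate 24 hr at 37 C. Add CellTiter-Glo, wait 30 min at RT, read luminescence, and fit a Hill curve for AC50.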
# [12] = Cell Viability - LYMP2-022 (AID 987); also: nearly all actives have a fitted effect of over 55% in size; also: potency is read from the fitted curve at half-maximal effect
# In short: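 Cells were seeded at 2500 per well, rested 5 hr at 37 C, and treated with titrated compounds for 24 hr at 37 C. Cellular ATP was then quantified by luciferase luminescence, and AC50 values were derived from Hill-modelled concentration-response curves.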
# [13] = Cell Viability - LYMP2-024 (AID 988); also: nearly all actives have a fitted effect of over 60% in size; also: potency is read from the fitted curve at half-maximal effect
# In short: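 qHTS cytotoxicity, human lymphoblastoid line, complete medium; 24 h cpd treatment, 37 C; CellTiter-Glo ATP luminescence readout; tetraoctylammonium bromide positive control; AC50 via Hill fit.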
# [14] = Cell Viability - LYMP2-026 (AID 989); also: nearly all actives have a fitted effect of over 50% in size
# In short: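 Cells are seeded at 2500 per well and held 5 hr at 37 C. Compounds are added in concentration series for 24 hr, then CellTiter-Glo reagent is applied and luminescence read.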
# [15] = Cell Viability - LYMP1-002 - Assay at 24 hr (AID 993)
# In short: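 Acute toxicity is measured as concentration-dependent loss of cellular ATP in a human lymphoblastoid line (Coriell LYMP1-002) after 24 h treatment in complete medium. ATP is quantified by luciferase luminescence and AC50 derived by Hill modelling.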
# [16] = Cell Viability - LYMP1-002 - Assay at 40 hr (AID 994); also: nearly all actives have a fitted effect of over 60% in size; also: potency is read from the fitted curve at half-maximal effect
# In short: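 Cells are plated at 2500 per well and rested 5 hr at 37 C. Compounds are added and incubated 40 hr at 37 C. CellTiter-Glo reagent is added for 30 min at room temperature before luminescence is read.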
# [17] = Cell Viability - LYMP2-010 (AID 981); also: nearly all actives have a fitted effect of over 55% in size
# In short: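 Steps: seed 2500 LYMP2-010 cells per well; incubate 5 hr at 37 C; add compound; incubate 24 hr at 37 C; add CellTiter-Glo, wait 30 min at room temperature; read luminescence. Concentration-response fitted to Hill equation for AC50.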
# [18] = Cell Viability - LYMP2-012 (AID 982)
# [19] = molecular target: Alpha-galactosidase A (Homo sapiens) (UniProt P06280); assay: Counterscreen for Glucocerebrosidase Inhibitors: qHTS Assay for Human alpha-Galactosidase at pH 4.5 (AID 992)
# In short: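 Each compound is preincubated briefly with 2 nM enzyme before substrate addition (80 uM); plates then sit 20 min at ambient temperature, are quenched with 1M NaOH/1M glycine, and read fluorometrically.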
# [20] = molecular target: alpha-glucosidase (Oryza sativa, rice) (UniProt Q653V4); assay: Counterscreen for Glucocerebrosidase Inhibitors: qHTS Assay for Rice alpha-Glucosidase at pH 5.0 (AID 997)
# In short: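 Endpoint fluorogenic assay at pH 5.0: compounds (0.7 nM to 77 uM) titrated against 4 nM rice enzyme and 400 uM 4-MU-alpha-glucoside for 20 min at room temperature; NaOH/glycine stop, read ex 365/em 440 nm, Hill-fitted AC50.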
# Chain of Alpha-galactosidase A (Homo sapiens) (P06280 whole entry, looked up): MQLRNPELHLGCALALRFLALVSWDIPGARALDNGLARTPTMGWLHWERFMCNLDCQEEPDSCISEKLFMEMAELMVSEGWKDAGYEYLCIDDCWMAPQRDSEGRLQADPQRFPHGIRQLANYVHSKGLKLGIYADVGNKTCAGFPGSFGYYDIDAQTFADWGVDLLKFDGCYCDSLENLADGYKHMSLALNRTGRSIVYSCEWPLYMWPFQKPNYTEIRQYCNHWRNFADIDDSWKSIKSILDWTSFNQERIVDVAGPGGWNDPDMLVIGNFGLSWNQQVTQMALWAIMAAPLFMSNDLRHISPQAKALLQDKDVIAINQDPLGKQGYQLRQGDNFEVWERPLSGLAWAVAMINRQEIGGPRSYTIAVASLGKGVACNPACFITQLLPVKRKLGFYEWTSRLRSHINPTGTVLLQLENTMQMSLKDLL
structure (smiles),measurement,setting,value
COc1cc(C(O)CO)ccc1OS(=O)(=O)O (stereo unspecified),outcome,[1],inactive
C=CC(N)CCC(=O)O (stereo unspecified),outcome,[1],inactive
CN(C)CCC(c1ccc(Cl)cc1)c1ccccn1 (stereo unspecified),Potency,[2],inactive
same,Potency,[3],inactive
same,Potency,[4],inactive
same,Potency,[5],inactive
same,Potency,[6],inactive
same,Potency,[7],inactive
same,Potency,[8],inactive
same,Potency,[9],inactive
same,Potency,[10],inactive
same,Potency,[11],inactive
same,Potency,[12],inactive
same,Potency,[13],inactive
same,Potency,[14],inactive
same,Potency,[15],inactive
same,Potency,[16],inactive
same,outcome,[1],inactive
OC[C@H]1O[C@@H](n2cnc3c(NC4CCCCC4)ncnc32)[C@H](O)[C@@H]1O,outcome,[1],inactive
O=C(O)CC1CCCc2ccccc2C1O (stereo unspecified),outcome,[1],inactive
Cc1ccccc1CNc1ncnc2c1ncn2C1OC(CO)C(O)C1O (stereo unspecified),outcome,[1],inactive
Cc1ccc(C(=O)O[C@H](C(=O)O)[C@@H](OC(=O)c2ccc(C)cc2)C(=O)O)cc1 (tested in a mixture with another compound),outcome,[1],inactive
NC(CCCP(=O)(O)O)C(=O)O (stereo unspecified),outcome,[1],inactive
CN[C@H](CC(C)C)C(=O)N[C@H]1C(=O)N[C@@H](CC(N)=O)C(=O)N[C@H]2C(=O)N[C@H]3C(=O)N[C@H](C(=O)N[C@H](C(=O)O)c4cc(O)cc(O)c4-c4cc3ccc4O)[C@H](O)c3ccc(c(Cl)c3)Oc3cc2cc(c3O[C@@H]2O[C@H](CO)[C@@H](O)[C@H](O)[C@H]2O[C@H]2C[C@](C)(N)[C@H](O)[C@H](C)O2)Oc2ccc(cc2Cl)[C@H]1O,outcome,[1],inactive
CCCCC/C=C\CC(O)/C=C/c1cccc(CC(O)CCCCO)n1 (stereo unspecified),outcome,[1],inactive
OCC1O[C@H](O)C(Cl)C(O)C1O (stereo partly specified),outcome,[1],inactive
CN1CCC[C@H]1c1cccnc1,Potency,[2],inactive
same,Potency,[3],inactive
same,Potency,[4],inactive
same,Potency,[5],inactive
same,Potency,[6],inactive
same,Potency,[7],inactive
same,Potency,[17],inactive
same,Potency,[18],inactive
same,Potency,[8],inactive
same,Potency,[9],inactive
same,Potency,[10],inactive
same,Potency,[11],inactive
same,Potency,[12],inactive
same,Potency,[13],inactive
same,Potency,[14],inactive
same,Potency,[15],inactive
same,Potency,[16],inactive
same,outcome,[1],inactive
O=C(/C=C/c1ccc(O)cc1)c1ccc(O)cc1O,outcome,[1],inactive
CN1[C@@H](CC(=O)c2ccccc2)CCC[C@H]1C[C@H](O)c1ccccc1,outcome,[1],inactive
Fc1cccc(/C=N/N=C/c2cccc(F)c2)c1,outcome,[1],inactive
Oc1ccc(C2CNCc3sccc32)cc1O (stereo unspecified),outcome,[1],inactive
O=C(O)CNC(=O)C(CS)Cc1ccccc1 (stereo unspecified),outcome,[1],inactive
CN1C2CCC1CC(OC(=O)C(O)c1ccccc1)C2 (stereo unspecified),outcome,[1],inactive
COc1cc2nc(N3CCN(C(=O)OCc4ccccc4)C(C(=O)NC(C)(C)C)C3)nc(N)c2cc1OC (stereo unspecified),outcome,[1],inactive
CC(C)(C)NCC(O)COc1nsnc1N1CCOCC1 (stereo unspecified),outcome,[1],inactive
C=C/C(C)=C/[C@@]1(C)SC(=O)C(C)=C1O,outcome,[1],inactive
CN1CCc2cc(O)c(O)cc2C(c2ccccc2)C1 (stereo unspecified),outcome,[1],inactive
N#C/C(=C\c1ccc(O)c(O)c1)C(=O)c1ccc(O)c(O)c1,outcome,[19],inactive
same,outcome,[20],inactive
same,outcome,[1],inactive
c1cnc2c(c1)ccc1cccnc12,Potency,[10],25.1 µM (active)
same,Potency,[12],12.6 µM (active)
same,Potency,[13],12.6 µM (active)
same,outcome,[19],inactive
same,Potency,[16],12.6 µM (active)
same,outcome,[20],inactive
same,outcome,[1],inactive
CC(=O)N[C@H](C(=O)O)C(C)(C)SN=O,outcome,[1],inactive
COc1cccc(OC)c1OCCNCC1COc2ccccc2O1 (stereo unspecified),outcome,[1],inactive
O=C(O)/C=C/C(O)c1ccc(Cl)cc1 (stereo unspecified),outcome,[1],inactive
CC1CN(S(=O)(=O)c2cccc3cnccc23)CCN1 (stereo unspecified),outcome,[1],inactive
CC(C)NCC(O)COc1cccc2ccccc12 (stereo unspecified),Potency,[2],inactive
same,Potency,[3],inactive
same,Potency,[4],inactive
same,Potency,[5],inactive
same,Potency,[6],inactive
same,Potency,[7],inactive
same,Potency,[17],inactive
same,Potency,[18],inactive
same,Potency,[8],inactive
same,Potency,[9],inactive
same,Potency,[10],inactive
same,Potency,[11],inactive
same,Potency,[12],inactive
same,Potency,[13],inactive
same,Potency,[14],inactive
same,Potency,[15],inactive
same,Potency,[16],inactive
same,outcome,[1],inactive
